Bioassay records: PubChem, several laboratories
CF NFkB inh: inhibitors of cystic fibrosis induced NF-kB. 360,000 tested, 0.86% active. inhibition, % at 5 µM. AID 588850. KKLEB NF-kB-GFP reporter, PAF-induced, GFP fluorescence overnight;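 active = at least 50% inhibition at 5 µM, scaled per plate between neutral and stimulator controls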;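 note: PAF is a Pseudomonas aeruginosa culture filtrate used as stimulus; plate controls were PAF-stimulated DMSO wells for no effect and unstimulated DMSO wells for full effect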
HIF-2a block: blocks HIF-2a reporter activity. inhibition, % at 18.8 µM. AID 624352. 360,000 tested, 0.72% active. 786-0 RCC cells HIF-2a reporter, luciferase luminescence, overnight;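 active = inhibition of the luminescence signal of 40% or more relative to plate controls, in a single-dose primary screen at 18.75 µM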
Peg3 prom inh: reduces Peg3 promoter-driven luciferase expression in HeLa; HeLa PEG-Prom luciferase reporter, luminescence, overnight; inhibition, % at 20 µM; 360,000 tested, 1.7% active;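 active = inhibition of at least 50% at 20 µM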
MITF TRPM1 inh: reduces MITF-dependent TRPM1 promoter luciferase signal; SK-MEL-5 TRPM1 promoter luciferase, 24 h; inhibition, % at 12.5 µM; 330,000 tested, 0.83% active;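 active = mean inhibition across replicates of 60% or more, whatever share of single replicates reaches that level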
KKLEB cytotox: counter-screen for CF NF-kB inhibitors: cytotoxicity | KKLEB CF airway cells viability, ATPlite luminescence, overnight; stronger effect = lower value; cells stimulated with P. aeruginosa culture filtrate | activity change (cytotoxicity), % at 5 µM | 360,000 tested, 0.36% active;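 active = corrected activity change at or below -50% at 5 µM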
Shn3 3UTR inh: Schnurri-3 reporter inhibition in Clone20 osteoblasts; Clone20 osteoblast Shn3 3'UTR firefly luciferase, 24 h; inhibition, % at 12.5 µM; 360,000 tested, 0.52% active;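 active = mean inhibition of at least 75% with every replicate also reaching 75%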;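 note: 0% = median of neutral control wells and 100% = pilot-screen positive control compound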
Starred values were filed as active, the others as inactive; / = no result given. An excerpt weighted towards active compounds, which were near 2.7% of everything screened.

SMILES	CF NFkB inh	HIF-2a block	Peg3 prom inh	MITF TRPM1 inh	KKLEB cytotox	Shn3 3UTR inh
Nc1nc(N)c2cc(Sc3ccc4ccccc4c3)ccc2n1	34.8	14.4	106.6*	/	-16.4	84.6
Cc1cc(C)n2nc(CNS(=O)(=O)c3ccc(C(C)(C)C)cc3)nc2n1	3.6	-3.4	16.0	/	3.6	9.2
COc1ccc(/C=N/NC(=O)c2cccc(NC(C)=O)c2)c(OC)c1	1.8	0.1	14.3	11.0	-6.0	-3.4
Cc1cc(C)c(C)c(S(=O)(=O)N2CCN(c3ncnc4ccccc34)CC2)c1C	20.3	10.1	42.9	45.0	2.6	86.4*
CC(C)c1ccc(/C=C2\SC(=S)N(CCC(=O)N3CCCCC3CCO)C2=O)cc1 (stereo unspecified)	1.6	85.8*	38.1	76.2*	-17.5	47.5
O=C(O)CN1C(=O)/C(=C\c2cc(Br)ccc2OCc2ccccc2Cl)SC1=S	4.5	-21.8	-19.5	10.3	-7.7	-5.8
O=C(NCc1ccc(Cl)cc1)c1ccc(CNc2c(N3CCOCC3)c(=O)c2=O)cc1	10.0	14.0	5.3	-1.8	-12.2	-2.6
COc1ccccc1Cc1c(C2CCCCC2)nc2ccc(C)cn12	0.8	-54.4	74.3*	/	-0.3	-1.0
O=C(Nc1ccc(S(=O)(=O)N2CCOCC2)cc1)c1cc(-c2cc(Cl)ccc2O)n[nH]1	22.7	-3.3	86.0*	10.8	-43.9	40.3
CC1(C)CC(=O)C(C=Nc2ccc(O)c(N=CC3=C(O)CC(C)(C)CC3=O)c2)=C(O)C1	24.1	-17.7	-0.1	15.4	-15.0	26.4
Cc1ccc2nc3c(cc(C(=O)NCc4ccccc4)c(=N)n3CCCn3ccnc3)c(=O)n2c1	-22.0	16.0	54.4*	-11.4	7.2	-23.3
CCc1ccc2nc(N(CCCN(C)C)C(=O)c3ccc(S(=O)(=O)N4CCCc5ccccc54)cc3)sc2c1	34.1	-25.4	106.1*	12.8	-34.1	7.5
CCc1c(C)nc2cc(-c3ccccc3)[nH]n2c1=O	-6.1	-247.5	-269.8	-25.5	1.0	-109.5
CC(C)N(c1ccccc1)c1ccc(NC(=O)[C@@H]2O[C@H](CO)[C@H](O)[C@H](O)[C@H]2O)cc1	13.7	10.0	10.1	/	-7.7	-2.8
Cc1ccnc(N2C(=O)c3cccc4c([N+](=O)[O-])ccc(c34)C2=O)c1	-5.4	17.8	107.6*	12.7	-4.6	47.3
COc1cc(N)ccc1Nc1c2ccccc2nc2ccccc12	-23.1	18.1	102.6*	/	-20.8	38.3
COc1cc(OC)cc(-c2noc(-c3csc([C@@H]4C[C@H](O)[C@@H](CO)O4)n3)n2)c1	-1.5	-198.1	-173.3	/	-7.5	-124.9
O=C(NC1CCCCC1)C(c1ccc(-c2ccccc2)cc1)n1c(=O)c(-c2ccco2)nc2ccccc21 (stereo unspecified)	/	-32.5	/	/	/	/
O=C(CCS(=O)(=O)c1ccccc1)Nc1nc2ccc(F)cc2s1	46.3	-42.2	61.2*	14.1	-25.5	23.4
Cc1cc(N/N=C/c2ccc(O)cc2)c2cccc(C)c2n1	-152.5	11.4	110.1*	50.6	7.9	-0.1
COc1ccc(N2CCN(c3cc(C)c4ccc(O)cc4n3)CC2)cc1	1.1	-9.1	-13.5	/	15.6	7.8
CN1CCN(C(=O)CCN2C(=O)/C(=C\c3ccc(Cl)cc3)SC2=S)CC1	13.3	6.7	47.5	-3.6	-3.1	-54.5
COc1cc2c3nnc(-c4ccc(F)cc4)c-3cn(Cc3ccccc3F)c2cc1OC	-63.4	26.0	110.3*	92.4*	0.5	24.5
O=C(COc1ccccc1)NC(=S)Nc1cccc2c(O)cccc12	-0.3	-52.8	-19.7	/	-1.1	-12.7
CCOC(=O)C1=CCC(C(C)(C)C)N(S(=O)(=O)c2ccc(C)cc2)C1 (stereo unspecified)	21.3	20.8	20.3	/	-12.8	-34.4
SMILES	CF NFkB inh	HIF-2a block	Peg3 prom inh	MITF TRPM1 inh	KKLEB cytotox	Shn3 3UTR inh
COc1cccc2sc(N(CCCN(C)C)C(=O)c3ccc(S(=O)(=O)N4CCCc5ccccc54)cc3)nc12	4.9	9.9	53.6*	18.6	-16.4	-12.0
O=[N+]([O-])c1ccc(/C=[N+](\[O-])[C@@H]2CCCC[C@@H]2/[N+]([O-])=C/c2ccc([N+](=O)[O-])o2)o1	-5.2	-2.7	49.8	84.0*	-7.8	77.9
CN(CC(=O)Nc1ccccc1Cl)C(=O)c1cccc(S(=O)(=O)N2CCN(Cc3ccccc3)CC2)c1	1.4	9.0	-17.7	9.4	-2.7	83.3
CC(CCc1ccccc1)NC(=O)c1ccc(C(=O)NC(C)CCc2ccccc2)cc1 (stereo unspecified)	37.3	4.9	59.0*	74.1*	0.7	52.7
O=C(NCc1cccnc1)c1cc(C2CCCN(S(=O)(=O)c3cccc4cccnc34)C2)on1 (stereo unspecified)	5.3	0.2	5.2	/	-0.4	13.4
COc1ccccc1NC(=O)COC(=O)Cn1c(C)csc1=O	-10.6	5.6	6.4	/	6.3	1.2
CCc1c(C)nc2c(-c3ccccc3)c(-c3ccccc3)[nH]n2c1=O	-36.9	8.2	52.5*	2.5	7.5	1.9
C#CCOCCOCCOCCNc1nc(N2CCN(C(=O)CCCCCCCCCCNC(=O)[C@@H](CCC(=O)O)n3cc(CCCCCN)nn3)CC2)nc(N2CCN(C(=O)CCCCCCCCCCNC(=O)[C@H](CCCCN)n3cc(C[C@@H](C)CC)nn3)CC2)n1	1.3	2.8	-19.9	36.2	-3.7	-0.8
CCCCCCCCNCCS(=O)(=O)NCc1ccccc1	6.5	-6.7	64.2*	-2.7	-28.6	3.1
CNC(=O)C1Cc2c(-c3ccc(Cl)cc3)ccnc2O1 (stereo unspecified)	-12.0	7.1	8.2	/	10.3	11.8
OC(c1ccc(Cl)c(F)c1)c1ncc(-c2cccc(C(F)(F)F)c2)[nH]1 (stereo unspecified)	31.1	12.7	24.1	/	-6.1	14.2
Cc1cc(Br)ccc1SCC(=O)OCC(O)=C(C#N)c1nc2ccccc2[nH]1	-8.2	-3.3	66.5*	16.6	-14.0	-13.3
O=C(Nc1nc2ccccc2s1)c1ccc([N+](=O)[O-])o1	10.1	-136.5	-143.1	44.2	-7.7	26.1
Cc1cccc(NC(=O)c2nc[nH]c2C(=O)NCCN(CCNC(=O)c2[nH]cnc2C(=O)Nc2cccc(C)c2)CCNC(=O)c2[nH]cnc2C(=O)Nc2cccc(C)c2)c1	7.4	-0.2	47.6	30.0	-20.8	-22.7
NC(=O)c1oc2ccccc2c1NC(=O)c1ccc([N+](=O)[O-])o1	62.3*	15.6	108.8*	82.6*	-24.1	57.9
Cc1cn([C@H]2C[C@H](O)[C@@H](/C=C/C(=O)NCc3cccc4ccccc34)O2)c(=O)[nH]c1=O	81.1*	17.8	9.0	/	-51.6*	-18.9
COc1cc(C2C3=C(COC3=O)Oc3cc4c(cc32)OCO4)ccc1OC(C)=O (stereo unspecified)	17.1	13.0	-0.2	23.9	9.9	0.7
COC(=O)c1cc(C)nc2c1C(=O)C(=O)C=C2N1CCOCC1	88.3*	82.6*	100.1*	84.0*	-58.1*	98.9*
CCC(CC)C(C(=O)NCc1ccccc1)N1CCN(C(=O)C2CCCO2)CC1 (stereo unspecified)	/	9.9	/	/	/	/
COc1ccc(CN(C)C(=O)[C@H]2O[C@@H](n3ccc(N)nc3=O)[C@H](O)[C@@H]2O)cc1OC	-8.0	1.0	0.6	/	0.7	-15.7
Nc1nc(N)c2cc(Sc3cccc(C(F)(F)F)c3)ccc2n1	37.5	26.6	106.6*	/	-18.4	84.4
CCOC1=C2CN(S(=O)(=O)c3ccc(C)cc3)[C@@H](c3ccccc3)C[C@H]2[C@H]2C(=O)N(c3ccccc3)C(=O)[C@H]2C1	14.2	-2.0	6.0	/	-18.8	-18.3
COc1cc(/C=N/NC(=O)CSc2cc(C)c(Br)cc2C)ccc1O	4.4	4.9	-14.3	1.9	0.7	34.4
O=C1/C(=C/c2ccc3c(c2)OCO3)SC(=S)N1CCC(=O)N(CCO)c1ccccc1	-38.6	42.5*	19.5	/	9.4	-58.8
O=C(c1ccco1)N1CCN(C(=O)c2ccco2)C1=S	14.9	35.0	91.9*	5.6	13.6	-15.6
COc1ccc(-c2cc(CNc3nc(NC(C)C)nc4cc(-c5ccccc5)sc34)on2)cc1	-28.5	-23.0	78.0*	/	-20.3	70.9
